Assay results from PubChem BioAssay (Tox21).
Inconclusive results are not listed. Unmarked numbers belong to inactive results. The source made the active and inactive calls. The call rests on the fitted dose curve; in most records, active means well fitted inhibition curve with a large enough effect in the repeat runs; inconclusive means weak or mixed curves; inactive means no such curve, though single readings can be large or run the other way.

The compounds below were run against Cytochrome P450 2C19 (Homo sapiens) (UniProt P33261) (assay: Cytochrome P450 Family 2 Subfamily C Member 19 (CYP2C19) small molecule antagonists: luciferase reporter qHTS assay (AID 1671197; further: nearly all actives have a fitted effect of over 65% in size)). Settings: P450-Glo CYP2C19 enzyme, luciferin luminescence, 1 h; series mostly up to 115 µM; activity change, negative = inhibition: at the top concentration.
Chain of Cytochrome P450 2C19 (Homo sapiens) (P33261 whole entry, looked up): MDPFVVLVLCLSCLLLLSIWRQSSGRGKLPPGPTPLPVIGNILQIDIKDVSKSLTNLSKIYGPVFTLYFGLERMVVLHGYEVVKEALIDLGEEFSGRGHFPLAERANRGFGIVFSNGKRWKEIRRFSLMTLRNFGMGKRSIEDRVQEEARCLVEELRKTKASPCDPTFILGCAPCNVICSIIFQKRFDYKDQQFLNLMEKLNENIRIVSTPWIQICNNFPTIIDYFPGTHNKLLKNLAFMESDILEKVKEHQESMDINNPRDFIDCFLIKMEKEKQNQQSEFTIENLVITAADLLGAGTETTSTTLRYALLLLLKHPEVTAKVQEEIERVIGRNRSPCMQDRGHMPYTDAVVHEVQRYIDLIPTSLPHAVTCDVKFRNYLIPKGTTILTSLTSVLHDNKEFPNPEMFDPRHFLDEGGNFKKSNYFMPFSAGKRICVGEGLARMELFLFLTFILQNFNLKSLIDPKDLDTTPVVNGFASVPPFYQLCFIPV
From the text: National Center for Advancing Translational Sciences [NCATS]
U.S. Environmental Protection Agency [EPA]
National Institutes of Environmental Health Sciences [NIEHS]
National Toxicology Program [NTP]
U.S. Food and Drug Administration [FDA]
Cytochrome P450 (CYP) enzymes are membrane-bound hemeproteins that play a key role in metabolism of drugs and xenobiotics. Evaluation of the effect of chemicals on CYP isozymes is useful to minimize the adverse drug reactions and toxicities in drug development process. Tox21 chemicals were tested for their effect on CYP enzyme activities by using P450-Glo (TM) screening systems (Promega Corporation, Madison, WI). These systems provide a luminescent method containing proluciferin substrates and are converted to luciferin products by CYP isozymes. The luciferin products formed are detected with a luciferin detection reagent, and the amount of light produced is proportional to CYP activity. P450-Glo (TM) CYP2C19 screening system (Catalog. No. V9880) was used to detect the compounds that interfere in CYP2C19 activity. The positive control compound used for CYP2C19 assay is ketoconazole (Sigma-Aldrich, St. Louis, MO).
Tox21 Assay Protocol Summary:
Two ul of enzyme-substrate mix was dispensed into medium binding white/solid 1536-well plates (Greiner Bio-One North America Inc., Monroe, NC) using a BioRaptr Flying Reagent Dispenser (FRD, Beckman Coulter, Brea, CA). Compounds dissolved in DMSO and positive control (ketoconazole) were transferred to the assay plates at 23 nl using a Pintool station (Wako, San Diego, CA). The assay plates were incubated at room temperature for 10 min. Then 2 ul of NADPH regeneration solution was added to each well of the assay plates using an FRD and incubated at 37C for 1 h. The reaction was stopped by adding 4 ul of detection reagent using an FRD and after 20 min incubation at room temperature the luminescence signal was measured using a ViewLux plate reader (Perkin Elmer, Shelton, CT). Data were expressed as relative luminescence units.
On the % scale 0 is the no-effect control and ±100 the full control effect; potency means the concentration at half of the fitted maximal effect.

Structure (SMILES)	activity change, negative = inhibition	Potency
CCCCc1ccc2nc(NC(=O)OC)[nH]c2c1	16.6% [at 52.9 µM]	
O=[N+]([O-])c1nccn1CO[C@@H](CO)[C@H](O)CO	-0.226% [at 52.9 µM]	
CC(=O)Oc1cc(C(C)C)c(OCCN(C)C)cc1C	39.4% [at 52.9 µM]	
CCCC(CCC)(C(=O)OCC)C(=O)OCC	-11.7% [at 52.9 µM]	
CC(C)OC(C)C	-5.22%	
CCOC(=O)NCCC[Si](OCC)(OCC)OCC	-11.3%	
CC(=O)O[C@H]1CC[C@@]2(C)C(=CC[C@@H]3[C@@H]2CC[C@]2(C)C(C(C)=O)=CC[C@@H]32)C1	13.9% [at 52.9 µM]	
CN1CCN(C2=Nc3ccccc3Oc3ccc(Cl)cc32)CC1		8.71 µM (active)
CC(C)C(=O)OCC(C)(C)C(O)C(C)C (stereo not given)	-18.1%	
CCOc1ccc(OCC)c(Cl)c1	14.9%	
CCNCCO	-8.12%	
CC[C@H]1CC[C@H](NCc2cc3c(cc2OC)[C@H]2C[C@H]2C(=O)N3C)[C@H](c2ccccc2)N1	28.1%	
CC(=O)N(CC(O)CN(C(C)=O)c1c(I)c(C(=O)NCC(O)CO)c(I)c(C(=O)NCC(O)CO)c1I)c1c(I)c(C(=O)NCC(O)CO)c(I)c(C(=O)NCC(O)CO)c1I (stereo not given)	41.5% [at 52.9 µM]	
CC(C)CC(=O)OCc1ccccc1	-4.55%	
CCCNC(C)C(=O)Nc1c(C)csc1C(=O)OC (stereo not given)	-14% [at 52.9 µM]	
C=CCCC=C	-26.1%	
CN1[C@@H]2CC[C@H]1CC(OC(=O)c1c[nH]c3ccccc13)C2 (stereo not given in full)	19.7% [at 52.9 µM]	
NC(=O)Cc1cccc(C(=O)c2ccccc2)c1N		34.7 µM (active)
CCOc1ccc(NC(N)=O)cc1	5.28%	
CCC/C=C/CO	-6.92%	

Structure (SMILES)	activity change, negative = inhibition	Potency
CN1CCN(N)CC1	1.6% [at 52.9 µM]	
C=Cc1ccccc1	7.05%	
C[C@]12C(=O)OC(=O)[C@H]1[C@H]1C=C[C@@H]2C1	11.2%	
FC(F)(F)C(F)(F)C(F)(F)C(F)(F)C(F)(F)C(F)(F)C(F)(F)C(F)(F)Br	18.2% [at 52.9 µM]	
CCN(CC)CCNC(=O)COc1ccc(Cl)cc1	14.8% [at 52.9 µM]	
CCC1(C)NC(=O)NC1=O (stereo not given)	-4.8%	
NNS(=O)(=O)c1ccc(Oc2ccc(S(=O)(=O)NN)cc2)cc1		10 µM (active)
COc1cc(C)ccc1C(C)C	16.7%	
CO[C@@]1(NC(=O)CSCC#N)C(=O)N2C(C(=O)O)=C(CSc3nnnn3C)CS[C@@H]21	13.6% [at 52.9 µM]	
CN1CCN(C2=Nc3cc(F)ccc3Cc3ccccc32)CC1	-11% [at 52.9 µM]	
O=C1CCCCCCCCCCC(=O)OCCO1		35.6 µM (active)
COC(C)CCO (stereo not given)	3.54%	
NS(=O)(=O)c1cc(-c2nn[nH]n2)c(NCc2cccs2)cc1Cl	9.61% [at 52.9 µM]	
CC1=C(O)C(=O)OC1C (stereo not given)	1.55%	
CCCCNc1ccc(C(=O)OCCN(CC)CC)cc1	34.1% [at 52.9 µM]	
CC(=O)OC(C)OC(C)=O	-20.7%	
CC1=CC(=O)CC(C)(C)C1=O	1.39%	
COC(=O)N[C@H](C(=O)N[C@@H](Cc1ccccc1)[C@@H](O)CN(Cc1ccc(-c2ccccn2)cc1)NC(=O)[C@@H](NC(=O)OC)C(C)(C)C)C(C)(C)C		34.7 µM (active)
CC(C)C(=O)OC/C=C/c1ccccc1		39.9 µM (active)
O=C(O[C@@H](C(=O)O)[C@@H](OC(=O)c1ccccc1)C(=O)O)c1ccccc1		45.6 µM (active)
